# Results with a measured potency or affinity are listed apart. Active and inactive are the calls of the source.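 Rule for the calls: active = cell killing with a fitted half-effect concentration at or below twice the top valid dose; inconclusive = flat curve with 30 to 70 percent drop, or poor fit; inactive = the rest.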
# Test: HEK293T cell cytotoxicity, dose response, cytotoxicity control, ATP luminescence, cherry-pick, set 6 (AID 1053126);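 note: 0% = neutral control wells and -100% = mitoxantrone 10 µM positive control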
# Details: HEK293T viability, CellTiter-Glo ATP luminescence, 72 h; series mostly up to 26 µM; activity change, negative = cytotoxicity: at the top concentration
row,SMILES,"activity change, negative = cytotoxicity"
1,CC(C)OCCCn1c(=N)c(C(N)=S)cc2c(=O)n3ccccc3nc21,-7.35% (inactive)
2,O=C(CCCn1c(=O)c2sccc2n(Cc2cc(=O)n3ccccc3n2)c1=O)NCc1ccco1,-9.89% (inactive)
3,CCCOc1ccccc1/C=C1\SC(N)=NC1=O,-4.46% (inactive)
4,S=c1[nH]c2ccc(Cc3ccc4[nH]c(=S)[nH]c4c3)cc2[nH]1,-20.1% (inactive)
5,O=C(O)c1ccc(N/N=C/c2ccc(-c3ccccc3Cl)o2)cc1,-11.7% (inactive)
6,CSc1ccc(Cn2c(C)c(C(=O)NCc3cccc(Cl)c3)sc2=O)cc1,-20.5% (inactive)
7,Nc1ccc2nc(-c3ccccc3)cnc2c1,-5.63% (inactive)
8,O=C(O)[C@@H]1CCCN1S(=O)(=O)c1cccc(S(=O)(=O)N2CCC[C@H]2C(=O)O)c1,-7.09% (inactive)
9,CC(C)C(=O)Nc1sc2c(c1C(N)=O)CCN(Cc1ccccc1)C2,6.18% (inactive)
10,COc1ccc(CCNC(=O)c2cc(S(=O)(=O)N3CCCCC3)c[nH]2)cc1OC,15.3% (inactive)
11,CCc1ccccc1S(=O)(=O)Cc1ccc(C(=O)N2CCN(c3ccccc3OC)CC2)o1,-6.49% (inactive)
12,COCCNC(=S)N/N=C/c1ccc(-c2ccc([N+](=O)[O-])cc2)o1,-3.43% (inactive)
13,CN1c2ccc(Cl)cc2C(=O)NC1C1CC=CCC1 (stereo not drawn),5.93% (inactive)
14,CCC(C)n1c(=N)c(C#N)cc2c(=O)n3cc(C)ccc3nc21 (stereo not drawn),5.65% (inactive)
15,COc1ccc(Cn2nnnc2C(CC(C)C)N2CCC(C(N)=O)CC2)cc1 (stereo not drawn),-13.4% (inactive)
16,CCOC(=O)c1c(C)n(C)c2ccc(OCC(O)CN3CCC(C)CC3)cc12 (stereo not drawn),12.2% (inactive)
17,Cc1cccn2c(=O)c3cc(C#N)c(=NC(=O)c4cccs4)n(CC(C)C)c3nc12,-4.41% (inactive)
18,CC(=O)c1cc2ccc(O)cc2oc1=O,-5.76% (inactive)
19,COc1ccc(C(=O)Oc2cc(N)n(S(=O)(=O)c3ccccc3)n2)cc1,8.42% (inactive)

row,SMILES,"activity change, negative = cytotoxicity"
1,COc1ccc(NC(=O)C2CCC(CNS(=O)(=O)c3cccs3)CC2)cc1 (stereo not drawn),-11.5% (inactive)
2,CCN1C=C(C(=O)OC)C(c2cccc(OC)c2OC)C(C(=O)OC)=C1,-2.69% (inactive)
3,CCC(C)NC(=S)N1CCN(Cc2ccc3c(c2)OCO3)CC1 (stereo not drawn),-10.4% (inactive)
4,O=C(/C=C/c1ccccc1)C1=C(O)C(=O)N(CCO)C1c1ccc2c(c1)OCO2 (stereo not drawn),-12.3% (inactive)
5,CCN(CC)CCN1C2=C(C(=O)CC(C)(C)C2)C(c2cccc(F)c2)C2=C1CC(C)(C)CC2=O,-0.832% (inactive)
6,CCOc1ccc(C(=O)c2cc3ccc(O)cc3oc2=O)cc1,65.5% (inactive)
7,N#CC1=C(N)OC2=C(C(=O)CCC2)C1c1cc2c(cc1Br)OCO2 (stereo not drawn),-8% (inactive)
8,COc1ccc(C(=O)c2sc3nc(-c4ccc(OC)cc4)ccc3c2N)cc1,36.5% (inactive)
9,COc1ccc(C2C3=C(CC(C)(C)CC3=O)N(C)C3=C2C(=O)CC(C)(C)C3)cc1,-3.74% (inactive)
10,Cc1cc(-n2c(=O)c(C#N)cc3c(=O)n4ccccc4nc32)no1,-11.8% (inactive)
11,Cc1ccc(-c2nc3ccsc3c(=O)[nH]2)cc1,-17.2% (inactive)
12,CC(=O)c1cc2c(ccc3ccccc32)oc1=O,-0.836% (inactive)
13,Cc1nc2ccccc2c2oc(C(=O)NCCCN3CCC(C)CC3)cc12,-16.4% (inactive)
14,Cc1oc(/N=C/c2ccc(O)cc2O)c(C#N)c1C,-8.77% (inactive)
15,C=CCn1c(=N)c(C#N)cc2c(=O)n3ccccc3nc21,-9.32% (inactive)
16,O=C(c1cccc(Cl)c1)N1CCC(=O)N(C(COCc2ccccc2)Cc2ccccc2)CC1 (stereo not drawn),-9.17% (inactive)
17,CC(=O)c1cccc(-c2ccnc3c2CC(C(=O)NCc2ccc(F)c(F)c2)O3)c1 (stereo not drawn),-11.2% (inactive)
18,CCOc1ccc(C2C(C#N)=C(N)Oc3cc(O)ccc32)cc1OCC (stereo not drawn),5.38% (inactive)
19,CCOc1ccccc1N=c1oc2cc(O)ccc2cc1C(=O)NCC1CCCO1 (stereo not drawn),-17% (inactive)
